Some test systems named below: DU-145 prostate; K-562 leukemia; MALME-3M melanoma; MDA-MB-231 breast; RXF 393 renal; SF-268 CNS; SF-295 CNS; SF-539 CNS; UACC-257 melanoma; M14 melanoma.
What all share (experiment): NCI-60 one-dose screen, 48 h (100 = growth as untreated, 0 = no growth, -100 = all killed)
Common to all, as to settings: 10 µM unless noted

About 83,000 compounds went through this panel and 20% of them were active in at least one assay; those are over-represented in the sample as a whole.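 Results are percent growth after 48 hours of single-concentration exposure. 100 means growth as in untreated cells, lower positive values show inhibition; negative values down to -100 show cell death.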 Values without a mark were called inactive. Active and inactive are the calls of the source. How the source made its calls: active means growth percent below 10; inactive means the rest.

`C[C@]12CCC(=O)C=C1CCC1C2[C@@H](O)C[C@@]2(C)C1CC[C@]2(O)C(=O)COC(=O)CCC(=O)O` (stereo not given in full): the growth is 118% with DU-145 prostate; 117% in the assay on K-562 leukemia; 81.7% in the assay with MALME-3M melanoma; 94.7% with MDA-MB-231 breast; 121% with RXF 393 renal; 107% with SF-268 CNS. For the same molecule, the growth in the assay with SF-295 CNS is 117%; in the assay with SF-539 CNS, 97%; in the assay on UACC-257 melanoma, 114%; with M14 melanoma it was 104%.
As to `CCN(CC)CCCCCCCNc1c2ccc(Cl)cc2nc2ccc(OC)cc12`, the growth in the assay with DU-145 prostate was -28.6% (active); with K-562 leukemia, -21.5% (active); in the assay on MALME-3M melanoma, -20.6% (active); in the assay on MDA-MB-231 breast, -30% (active); in the assay on RXF 393 renal, -70.8% (active); with SF-268 CNS, -59.1% (active). Further, the growth in the assay with SF-295 CNS was -51.6% (active); in the assay on SF-539 CNS, -71.2% (active); in the assay with UACC-257 melanoma, -84.3% (active); in the assay on M14 melanoma it was -48.8% (active).
With `Nc1nc2c(c(=O)[nH]1)C1(C(=O)Nc3ccccc31)c1c(nc(N)[nH]c1=O)N2`, the growth with DU-145 prostate was 108%; in the assay on K-562 leukemia it was 115%; in the assay on MALME-3M melanoma it was 99.9%; in the assay with MDA-MB-231 breast, 98.7%; in the assay on RXF 393 renal, 96.6%; in the assay with SF-268 CNS, 104%. Also, the growth in the assay on SF-295 CNS was 101%; in the assay with SF-539 CNS it was 106%; in the assay on UACC-257 melanoma, 110%; in the assay with M14 melanoma it was 99.3%.
Turning to `COc1ccc(C2=NN(C(C)=O)C(c3cccc(Nc4ccnc5cc(Cl)ccc45)c3)C2)cc1` (stereo not given), the growth in the assay on DU-145 prostate is 62.3%; with K-562 leukemia, 18.3%; with MALME-3M melanoma, 65.8%; in the assay with MDA-MB-231 breast, 63%; with RXF 393 renal, 51.1%; in the assay with SF-268 CNS it was 48.2%. For the same molecule, the growth in the assay with SF-295 CNS is 52.5%; with SF-539 CNS, 72.7%; in the assay with UACC-257 melanoma, 49.2%; in the assay with M14 melanoma it was 40.2%.
Take `C=CCN(/C=C/CN(CC=C)CC=C)CC=C`: the growth in the assay on DU-145 prostate is 110%; in the assay on K-562 leukemia, 100%; with MALME-3M melanoma it was 102%; in the assay on MDA-MB-231 breast, 90.4%; in the assay on RXF 393 renal, 111%; in the assay with SF-268 CNS it was 105%. Also, the growth was 84.3% in the assay with SF-295 CNS, 99.7% with SF-539 CNS, 108% with UACC-257 melanoma and 103% in the assay with M14 melanoma.
As for `c1ccc(Nc2ccc(Nc3nc(-c4ccccc4)nc4ccccc34)cc2)cc1`, the growth is 75.1% in the assay with DU-145 prostate; 6.16% (active) in the assay with K-562 leukemia; 109% in the assay on MALME-3M melanoma; 63% in the assay on MDA-MB-231 breast; 83% in the assay with RXF 393 renal; 93.6% in the assay with SF-268 CNS. For the same molecule, the growth with SF-295 CNS was 55.9%; in the assay on SF-539 CNS it was 86.2%; in the assay with UACC-257 melanoma, 100%; in the assay on M14 melanoma, 76%.
Consider `Nc1nc(Nc2ccccc2SSc2ccccc2Nc2nc(N)nc(-c3cccc(Cl)c3)n2)nc(-c2cccc(Cl)c2)n1`, for which the growth was 97% with DU-145 prostate; 81.9% with K-562 leukemia; 104% in the assay on MALME-3M melanoma; 74.8% with MDA-MB-231 breast; 106% in the assay on RXF 393 renal; 99.9% in the assay on SF-268 CNS. Further, the growth is 79.2% in the assay on SF-295 CNS, 99.6% with SF-539 CNS, 112% with UACC-257 melanoma and 95.4% with M14 melanoma.
Turning to `COc1cc(C2CC(c3ccc(C)cc3)=NN2C=O)ccc1OCCN(C)C` (stereo not given), the growth is 105% in the assay with DU-145 prostate; 83% with K-562 leukemia; 83.1% in the assay on MALME-3M melanoma; 97.2% in the assay on MDA-MB-231 breast; 79.8% in the assay with RXF 393 renal; 89.8% in the assay on SF-268 CNS. Further, the growth in the assay with SF-295 CNS was 97.4%; in the assay on SF-539 CNS, 89.5%; in the assay on UACC-257 melanoma, 92.9%; in the assay on M14 melanoma, 96.8%.
On to `[N-]=[N+]=NCc1ncc(-c2ccc(C(F)(F)F)cc2)c(NC2CCCCCC2)n1`, for which the growth in the assay on DU-145 prostate was 73.4% [50 µM]; in the assay with K-562 leukemia, 34.5% [50 µM]; in the assay with MALME-3M melanoma, 85% [50 µM]; in the assay on MDA-MB-231 breast it was 73% [50 µM]; in the assay on RXF 393 renal it was 87.7% [50 µM]; in the assay with SF-268 CNS, 75.5% [50 µM]. Moreover, the growth is 49.9% [50 µM] with SF-295 CNS, 82.2% [50 µM] in the assay on SF-539 CNS, 89.3% [50 µM] in the assay with UACC-257 melanoma and 74.6% [50 µM] in the assay on M14 melanoma.
Regarding `CCN(CC)CCNCC(=O)Oc1ccc(/C=C/C(=O)CC(=O)/C=C/c2ccc(OC(=O)CNCCN(CC)CC)c(OC)c2)cc1OC`, the growth in the assay with DU-145 prostate was -56.6% (active); in the assay on K-562 leukemia, -37.7% (active); with MALME-3M melanoma, -0.278% (active); in the assay with MDA-MB-231 breast, 14%; in the assay with RXF 393 renal it was -73% (active); in the assay on SF-268 CNS it was 13.5%. Also, the growth in the assay on SF-295 CNS was 27.3%; with SF-539 CNS, -35.9% (active); in the assay on UACC-257 melanoma it was 53.7%; in the assay with M14 melanoma it was -18.6% (active).
For the molecule `O[N+]1=CC=CCC1=S.On1ccccc1=S.[Zn]`, the growth in the assay with DU-145 prostate is -90.1% (active); with K-562 leukemia it was -17.7% (active); in the assay with MALME-3M melanoma, -54.9% (active); in the assay on MDA-MB-231 breast, -81.4% (active); in the assay with RXF 393 renal it was -84.9% (active); with SF-268 CNS, -46.6% (active). The growth in the assay on SF-295 CNS is -81.5% (active); in the assay with SF-539 CNS it was -64.8% (active); with UACC-257 melanoma, -88.8% (active); in the assay on M14 melanoma it was -74.2% (active).
As to `N#CSCC1CC(O)(c2ccccc2)C(c2ccccc2)C(c2ccc(Cl)cc2)O1` (stereo not given), the growth was -68.2% (active) in the assay on DU-145 prostate; -6.84% (active) with K-562 leukemia; -80.8% (active) in the assay with MALME-3M melanoma; -52.2% (active) with MDA-MB-231 breast; -91.5% (active) with RXF 393 renal; -34.1% (active) in the assay with SF-268 CNS. Besides, the growth was -77.9% (active) in the assay on SF-295 CNS, -96.4% (active) in the assay with SF-539 CNS, -70.2% (active) with UACC-257 melanoma and -77.8% (active) with M14 melanoma.
As for `CCOC(=O)/C=C1/SC(=Nc2ccc(C#N)cc2)N(Cc2ccco2)C1=O`, the growth in the assay with DU-145 prostate was 39.2%; in the assay on K-562 leukemia it was 8.76% (active); with MALME-3M melanoma, 47.6%; in the assay on MDA-MB-231 breast, 57%; in the assay on RXF 393 renal it was -23.9% (active); in the assay with SF-268 CNS, 73.2%. Further, the growth was 88.8% in the assay on SF-295 CNS, 38.1% with SF-539 CNS, 54.9% with UACC-257 melanoma and 25.8% with M14 melanoma.
